# Data: PubChem BioAssay AID2016 (NMMLSC, 2009)
# The whole screen tested about 330,000 compounds, of which about 1,700 (0.52%) were called active. The sample holds actives, similar compounds and a random draw of the others, so the mix is not that of the screen. A number with no mark means an inactive call.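 The calls were made as follows: active = GFP response versus DMSO above a set limit, roughly screen mean plus 3 SD (cut at about 180% in these data); inconclusive = fewer than 70 cells counted for a yeast strain; inactive = the rest.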
# Assay: modulators of MEP2-GFP levels in yeast, primary screen, S. cerevisiae, multiplex flow cytometry, MLPCN library (AID 2016);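 also: median GFP fluorescence of the barcode-gated MEP2-GFP cells per well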
# Settings: S. cerevisiae MEP2-GFP strain, 3 h, at 10 µM, stronger effect = higher value, 100% = DMSO control level
row,SMILES,GFP response vs DMSO
1,O=C(CSc1ncccn1)NCCc1ccccc1,96.5%
2,O=[N+]([O-])c1ccc(N2CCN(S(=O)(=O)c3ccc4ccccc4c3)CC2)cc1NCc1ccco1,91.1%
3,Cc1ccc(SCC2=NNC(=O)C2)cc1,249% [may fluoresce violet] (active)
4,COc1ccc(C)cc1NC(=O)CN1c2cccc3cccc(c23)S1(=O)=O,101%
5,COCCn1c(C)cc(C(=O)CSc2nnc(C3CC3)n2C2CC2)c1C,101%
6,COc1cc(COCC(O)CN2CCN(Cc3ccc4c(c3)OCO4)CC2)cc(OC)c1OC (centres undefined),100%
7,COc1ccc(CSc2nnnn2-c2ccc(C(=O)O)cc2)cc1,114%
8,Cc1ccc(C(=O)Nc2c(C#N)c(C)c(C)n2Cc2ccccc2)cc1,364% [may fluoresce violet] (active)
9,CCOc1ccc(C(C(=O)NCCOC)N(CCOC)C(=O)CCC(=O)Nc2ccccn2)cc1 (centres undefined),296% [may fluoresce violet] (active)
10,OCC[C@H]1C[C@@H](O)[C@H](O)[C@]2(OCCCc3ccccc32)O1,96.7%
11,CC(=O)NCC(=O)N1CCC(n2nccc2NC(=O)CCCc2ccccc2)CC1,95.6%
12,COc1ccc(-n2nnnc2SCc2nc(N)nc(N3CCOCC3)n2)cc1,283% [may fluoresce violet] (active)
13,CCN(CC)Cc1cc(C(C)=O)ccc1O,103%
14,CCOc1ccccc1NC(=O)C12CC3CC(C1)CC(c1ccc(C)cc1)(C3)C2,97.6%
15,CC(NC(=O)c1cccc2ccccc12)c1ccc2c(c1)CCCC2 (centres undefined),148%
16,COc1ccccc1C(=O)COC(=O)COc1ccc(C#N)cc1,114%
17,CCc1ccccc1S(=O)(=O)Cc1ccc(C(=O)NCCc2ccccc2)o1,109%
18,Cc1ccc2nnn(Cc3cccc(C(C)(C)C)c3O)c2c1,92.5%
19,C=CCC[C@@H](Cc1ccc(F)cc1)C(=O)O[C@H](CNC(=O)[C@H](CC=C)CC(=O)N(CCO)Cc1ccccc1)c1ccccc1,104%
20,FC(F)(F)Oc1ccc(-c2cn3cccnc3n2)cc1,471% [may fluoresce violet] (active)

row,SMILES,GFP response vs DMSO
1,CCCC(=O)N(CCc1ccccc1)Cc1nc2ccccc2c(=O)[nH]1,85.6%
2,N#Cc1cccc(NC(=O)COC(=O)c2ccccc2C(=O)c2ccc(Cl)c([N+](=O)[O-])c2)c1,112%
3,Cc1ccc(-c2csc(N(Cc3ccco3)C(=O)c3cccs3)n2)cc1,109%
4,O=C(NC1Cc2ccccc2C1)c1cc(COc2cccc(C(F)(F)F)c2)on1,104%
5,COc1ccc(-c2nc(N)sc2C2(O)C(=O)Nc3c(Br)cc(F)cc32)cc1OC (centres undefined),103%
6,CC1CCN(C(=O)/C(=C\c2ccccc2)NC(=O)c2ccccc2)CC1,106%
7,COCc1cc(=O)n2[nH]c(C)c(-c3ccccc3)c2n1,97.4%
8,CCN1/C(=C/c2ccc3ccc(C)cc3[n+]2CC)Sc2ccccc21,351% [may fluoresce green] (active)
9,Cc1c(C#N)c(NC(=O)c2ccccc2)n(Cc2ccccc2)c1C,93.8%
10,CCOc1ccc(CCNC(=O)C(CC)n2nc(C)n3c(cc4sccc43)c2=O)cc1OCC (centres undefined),105%
11,Cn1c(=O)n(C)c(=O)n(CC(=O)N2CCCCC2)c1=O,95.9%
12,O=c1c(-c2ccccc2Cl)c[nH]n1-c1ccccc1,99.8%
13,COc1ccc(CNC(=O)COC(=O)C(CCSC)N2C(=O)c3ccccc3C2=O)cc1 (centres undefined),106%
14,C[C@H]1CCC(=O)N([C@H](CSc2ccccc2)Cc2ccccc2)CC1,93.7%
15,Cc1cc(C)c(C(N)=O)c(Cl)n1,104%
16,COc1ccccc1Nc1nnc(SC(C)C(=O)NC2CC2)s1 (centres undefined),100%
17,CCN(Cc1cc2cc(C)ccc2[nH]c1=O)S(=O)(=O)c1ccccc1,97.6%
18,CC1(C)Cc2c(sc3nc(SCC(=O)NCc4ccccc4)n(-c4ccccc4)c(=O)c23)CS1,107%
19,CCc1ccc(OCC2c3cc(OC)c(OC)cc3CCN2C(C)=O)cc1 (centres undefined),269% [may fluoresce violet] (active)
20,Cc1nc2ccccc2c(=O)n1NC(=O)c1ccccc1,99.1%

row,SMILES,GFP response vs DMSO
1,CCc1ccccc1NC(=O)CSc1nnc(CCNC(=O)OC(C)(C)C)o1,114%
2,Cc1ccc(C(=O)N/C(=C/C=C/c2ccccc2)C(=O)NCc2ccco2)cc1,95.7%
3,CC(C)CNC(=S)NC(=O)c1ccc(Cl)cc1,100%
4,COc1ccc(/C=N/Nc2ncnc3sc4c(c23)CCCC4)cc1O,106%
5,Nc1c(C(=O)c2cccs2)sc2nsc(SCCN3CCCCC3)c12,221% (active)
6,Cc1c(C(=O)OCC(=O)N2CCCC2=O)oc2ccccc12,108%
7,O=C(CSc1nnnn1-c1ccc(O)cc1)c1ccc(F)cc1,106%
8,O=[N+]([O-])c1cccc(/C=N/Nc2ncc(Br)cn2)c1,239% (active)
9,NC(=O)c1nsc(C(=O)N(CCCN2CCOCC2)C(C(=O)NC2CCCCC2)c2ccc(Cl)cc2)c1N (centres undefined),238% [may fluoresce violet] (active)
10,COc1ccc(O[C@H]2C=C[C@@H](c3ccccc3)O[C@@H]2CO/N=C/C[C@@H]2C=C[C@H](OC(C)=O)[C@@H](COC(C)=O)O2)cc1,90%
11,C=CCC1=C/C(=C\c2c(N)n3nc(CC(=O)N4CCOCC4)sc3nc2=O)C=C(OC)C1=O,102%
12,COCC(C)OC(=O)c1c(N)n(CCCN2CCOCC2)c2nc3ccccc3nc12 (centres undefined),210% [may fluoresce violet] (active)
13,O=C(CC12CC3CC(CC(C3)C1)C2)Nc1ccc2c(c1)COC2=O,99.2%
14,COC(=O)Nc1ncc(CN2C(=O)c3ccccc3C2=O)s1,109%
15,COc1ccc(-c2sc3ccc(OC)cc3c2C#Cc2ccccn2)cc1,87.4%
16,CN(C)S(=O)(=O)c1cc(C(=O)Nc2ccn(C)n2)c(Cl)cc1Cl,7710% [may fluoresce green] (active)
17,CCCCCn1c(=O)[nH]c2cc(C(=O)NCCCN3CCCCC3C)ccc2c1=O (centres undefined),127%
18,CC(=O)Nc1ccc(Nc2nc3c(S(=O)(=O)c4ccc(C)c(C)c4)nnn3c3ccccc23)cc1,103%
19,Cc1cccc(-c2nc(CS(=O)CC(=O)NC(C)CCc3ccccc3)c(C)o2)c1 (centres undefined),98.7%
